Results taken from PubChem BioAssay AID504834 (National Center for Advancing Translational Sciences (NCATS), 2011).
“And” between values parts separate entries of the source, which are not always exact repeats. Equal values may be shown once. Hit rate of the full screen: of about 320,000 compounds, about 22,000 (6.9%) were called active. About 27% were inconclusive and are not listed. This is one part of a sample in which actives are shown more often than they occur. Calls come from the whole dose curve; as a rule, active = well fitted inhibition curve with a large enough effect; inconclusive = small, poorly fitted or top-dose-only effect, or another doubt; inactive = no such curve, though single readings can be large or run the other way. Where a structure was tested more than once in an assay, its records may differ in their call.

Assay: Primary qHTS for delayed death inhibitors of the malarial parasite plastid, 96 hour incubation
Settings: P. falciparum luciferase reporter growth; series mostly up to 28.7 µM; activity change, negative = inhibition: at the top concentration
From the text: The goal of this screen is to discover new antimalarial compounds that act by inhibiting the development of the apicoplast in the malarial parasite Plasmodium falciparum. The biochemical processes that make this organelle essential for erythrocytic stage parasites are not well understood. However, antibiotics such as azithromycin and tetracycline, which target the apicoplast translational machinery, have a potent antimalarial effect.
We have developed a cell-based assay that measures parasite growth based on the expression of an integrated copy of a firefly luciferase reporter. To detect small molecules that cause this "delayed death" phenotype, erythrocytes infected with the luciferase-expressing parasites were incubated with compounds for either one or two generations, corresponding to 48 and 96 hours, respectively. Compounds that inhibit parasite growth in the second generation, but not the first, should be enriched in antimalarials that target the apicoplast. Growth inhibition is detected by a decrease in luciferase activity.
Assay Provider: David Fidock and Eric Ekland, Columbia University
Keywords: NIH Roadmap, MLPCN, MLI, MLSMR, qHTS, NCGC, qHTS, malaria, luciferase, viability
Four microliters of infected erythrocytes (2% hematocrit, 0.05% parasitemia final concentration) in culture medium were dispensed and the plates incubated for 96 hours at 37 C in 5% CO2. Two microliters of luciferase detection reagent was added and luminescence was detected by a ViewLux (PerkinElmer) reader.
% is set by controls: 0 for no effect and ±100 for the full control effect; potency is the fitted concentration of half-maximal effect.

Row | SMILES | activity change, negative = inhibition | Potency
1 | NC1=NN(c2cccc(C(=O)O)c2)C(=O)C1 | – | 13.1 µM (active)
2 | O=C(COc1ccc(S(=O)(=O)N2CCCCC2)cc1)NCc1ccccn1 | 30.6% (inactive) | –
3 | N/C(=N\OC(=O)/C=C/c1ccccc1)c1ccc(Br)cc1 | 4.24% (inactive) | –
4 | CCNC(=O)CC1C(=O)N(c2ccc(OC)cc2)C(=O)N1CCOC (configuration not stated) | 94.5% (inactive) | –
5 | Cc1cccc(C(=O)Nc2ccc(Oc3cnccn3)cc2)c1 | 63.5% (inactive) | –
6 | CCOC(=O)c1ccc(NC(=O)c2nc[nH]c2C(=O)NCc2ccccc2)cc1 | -3.51% (inactive) | –
7 | N#CC1(NC(=O)COC(=O)Cc2n[nH]c(=O)c3ccccc23)CCCCC1 | 24.1% (inactive) | –
8 | CCC(=O)Oc1cccc(C(=O)Nc2ccc(-c3nnc(-c4ccco4)o3)cc2)c1 | – | 10.4 µM (active)
9 | Cn1nc(C(F)(F)F)c(C(=O)Nc2cccc(C(F)(F)F)c2)c1SCc1ccc(Cl)cc1 | – | 2.62 µM (active)
10 | COc1cccc(NC(=O)CN(C)C(=O)CSC(=S)N2CCCC2)c1 | -0.38% (inactive) | –
11 | Cn1cc(/C=C/C(=O)N2CCCC(C(=O)c3ccc(C(F)(F)F)cc3)C2)cn1 (configuration not stated) | – | 10.4 µM (active)
12 | CCN(CC(=O)Nc1ccccc1OC)C(=O)CC1CC2CCC1C2 (configuration not stated) | -22% (inactive) | –
13 | O=C(CCc1nnc2ccc(NCc3ccccc3Cl)nn12)NCC1CCN(C2CCCC2)C1 (configuration not stated) | – | 5.22 µM (active)
14 | Cc1cs/c(=N\N=C\c2ccc(O)cc2)n1Cc1ccco1 | 11.9% (inactive) | –
15 | CCN1CCN(c2nc3c(c(=O)[nH]2)CCC3)CC1 | 8.13% (inactive) | –
16 | CSc1ccccc1NC(=O)COC(=O)CCCOc1ccc(C)cc1 | 21.6% (inactive) | –
17 | CCCCNC(=O)c1ccc(-n2c(=S)[nH]c3ccccc3c2=O)cc1 | 49.1% (inactive) | –
18 | O=C(CSc1cccc[n+]1[O-])c1ccc(-c2ccccc2)cc1 | – | 8.28 µM (active)
19 | CC(=O)NCCC(=O)Nc1cc(S(=O)(=O)N2CCCCC2)ccc1Oc1cccc(C)c1 | 2.09% (inactive) | –
20 | COc1ccc(/C=C(/NC(=O)c2ccco2)C(=O)Nc2ccc(C(C)=O)cc2)cc1 | 32.6% (inactive) | –
21 | Cc1cc(OC(C)C(=O)Nc2ccc(S(=O)(=O)Nc3onc(C)c3C)cc2)cc(C)c1Cl (configuration not stated) | – | 8.28 µM (active)
22 | CCN1C(=O)[C@H]2[C@@H](c3ccc(-c4ccc(F)cc4)cc3)N[C@@](Cc3ccccc3)(C(=O)OC)[C@H]2C1=O | – | 5.86 µM (active)
23 | O=C(COC(=O)c1cccs1)NCc1cccs1 | -16.4% (inactive) | –
24 | Cc1occc1-c1nnc(SCC(=O)NC2CCCCC2)o1 | 7.18% (inactive) | –
25 | COc1cc(C(C)=O)ccc1OC(C)C(=O)Nc1ccc(S(=O)(=O)N2CCCC2)cc1 (configuration not stated) | 2.7% (inactive) | –
26 | Cc1ccc(N2C(=O)NC(=O)C(CCc3ccncc3)(Cc3cccc(Cl)c3Cl)C2=O)cc1 (configuration not stated) | – | 11.7 µM (active)

Row | SMILES | activity change, negative = inhibition | Potency
27 | Cc1ccc(CCN2CC(C(=O)NCCc3ccccc3)CC2=O)cc1 (configuration not stated) | 68.2% (inactive) | –
28 | Cc1ccc(S(=O)(=O)N(C)C)cc1NC(=O)c1ccc(-n2cncn2)c([N+](=O)[O-])c1 | -7.86% (inactive) | –
29 | COc1nc(OC)nc(N(C)CCO)n1 | 45.2% (inactive) | –
30 | CC(C)(CNC(=O)c1ccc(Cl)c(S(=O)(=O)N2CCc3ccccc3C2)c1)N1CCOCC1 | – | 7.38 µM (active)
31 | C=CCn1c(SCc2c(C)noc2C)nc2sc3c(c2c1=O)CCC(C)C3 (configuration not stated) | -1.1% [at 5.75 µM] (inactive) | –
32 | C=CCNC(=S)N1CCc2[nH]c3ccccc3c2C1 | 4.36% (inactive) | –
33 | O=C(CCc1nnc(Cc2ccc3c(c2)OCO3)o1)NCCc1ccccc1Cl | 10.2% (inactive) | –
34 | FC(F)(F)c1nc2ccccc2nc1N/N=C/c1ccc(Cl)cc1 | 37.3% (inactive) | –
35 | Cc1cccc(N2CCN(C(=O)c3cccc(S(=O)(=O)N4CCc5ccccc5C4)c3)CC2C)c1 (configuration not stated) | – | 11.7 µM (active)
36 | CCNC(=O)N1CCN(S(=O)(=O)c2ccc3c(c2)OCCCO3)CC1 | -9.41% (inactive) | –
37 | O=C(N/N=C/c1cccnc1)c1cc2ccccc2cc1O | -0.65% (inactive) | –
38 | COc1ccc(F)cc1S(=O)(=O)NCC(c1ccc2c(c1)OCO2)N1CCN(C)CC1 (configuration not stated) | -9.2% (inactive) | –
39 | CN(C)C(=O)N=NC(=O)N(C)C | 10.3% (inactive) | –
40 | CC(C)(C)C(=O)Nc1c(Br)c(C2CC2)nn1-c1ccccc1 | -2.14% (inactive) | –
41 | CC(=O)N(CC(O)CO)c1c(I)c(C(=O)NCC(O)CO)c(I)c(C(=O)NCC(O)CO)c1I (configuration not stated) | – | inactive and 13.5 µM (active)
42 | COC(=O)c1sc(SC)c(S(=O)(=O)C(C)C)c1N/N=C(\C#N)S(=O)(=O)c1ccccn1 | 1.2% (inactive) | –
43 | Cc1ccc(C(=O)OCC(=O)N2CC(C)CC(C)C2)cc1S(=O)(=O)N1CCCCC1 (configuration not stated) | 8.7% (inactive) | –
44 | Cc1cccc(N(C(=O)Cn2nnc(-c3ccc(C)o3)n2)C(C(=O)NC2CCCC2)c2ccncc2)c1 (configuration not stated) | -5.05% (inactive) | –
45 | O=C(NCC(c1ccco1)N1CCc2ccccc2C1)c1ccccc1Cl (configuration not stated) | -4.98% (inactive) | –
46 | O=C(Cc1ccc(-c2ccccc2)cc1)NC(c1ccccc1)c1ccccc1 | -28.6% (inactive) | –
47 | COc1ccc(CCNC(=S)N2CCN(S(=O)(=O)c3ccc(F)cc3)CC2)cc1 | – | 2.94 µM (active)
48 | COc1ccc2[nH]cc(CCN3C(=O)c4ccc(C(=O)O)cc4C3=O)c2c1 | 33.5% (inactive) | –
49 | O=C(COc1ccc(Cl)cc1)NCCC1=CCCCC1 | -3.84% (inactive) | –
50 | N/C(=N\S(=O)(=O)c1ccc(Cl)cc1)N1CCOCC1 | -3.64% (inactive) | –
51 | NS(=O)(=O)c1ccc(NC(=S)NC(=O)c2cccnc2)cc1 | 31.3% (inactive) | –
52 | CC(=O)c1ccc(N2CCN(CC(O)c3ccccc3)CC2)cc1 (configuration not stated) | 7.18% (inactive) | –
